NPC1 prom act: activators of NPC1 promoter. Huh7 NPC1 promoter luciferase reporter, 24 h. Potency, µM (series often up to 9.22 µM), usual class: activators. 320,000 compounds, 2.4% hits; also: nearly all actives have a fitted effect of over 60% in size
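Compounds in DMSO were transferred onto Huh7 NPC1-luciferase reporter cells pre-incubated 2 h; after 24 h at 37 °C, Amplite reagent was dispensed and luminescence recorded 10 min later.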
SMN2 splice enh: enhancers of SMN2 splice variant expression; 210,000 compounds, 2.8% hits; HEK293 SMN2-luciferase splicing reporter, luminescence, 30-36 h; Potency, µM (titrated, usually from 46.1 µM), usual class: activators; also: nearly all actives have a fitted effect of over 55% in size
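HEK293 cells carry an SMN2 minigene-luciferase reporter in which exon 7 inclusion puts luciferase in frame. Cells were seeded at 2000 cells/well, attached for 10-12 hours, then exposed to compounds for 30-36 hours at 37C before ONE-Glo luminescence.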
KinaseGlo FLuc: blocks Kinase-Glo luciferase, a counter-screen artifact; 200,000 compounds, 0.28% hits; Kinase-Glo luciferase, ATP luminescence, 8 min; Potency, µM (doses to about 38.3 µM), hits mostly inhibitors; AID 1379; Q27757; also: nearly all actives have a fitted effect of over 60% in size
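Compound is pinned into ATP-containing buffer (10 uM ATP, imidazole pH 7.2, 7 mM MgCl2). Kinase-Glo luciferase reagent is then added. Light output is recorded following an 8-min room-temperature incubation.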
ELG1 genotoxic: genotoxicity induction in ELG1-luciferase HEK293T cells; 330,000 compounds, 1.3% hits; AID 504466; HEK293T ELG1-luciferase reporter, luminescence, 16 h; Potency, µM (doses to about 46 µM), actives largely listed as activators; also: nearly all actives have a fitted effect of over 60% in size
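16 hr compound incubation (37 °C, 5% CO2) of HEK293T cells carrying luciferase-tagged ELG1; luciferase then measured by ONE-Glo luminescence after 30 min at RT.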
FLuc modulator: inhibits or activates purified firefly luciferase, miR-21 counter-screen. P08659. purified FLuc, Km substrates, luminescence inhibition. Potency, µM (highest dose often 57.5 µM), most hits filed as inhibitors. 360,000 compounds, 6.9% hits; also: nearly all actives have a fitted effect of over 55% in size
Target sequence (P08659 whole entry, looked up): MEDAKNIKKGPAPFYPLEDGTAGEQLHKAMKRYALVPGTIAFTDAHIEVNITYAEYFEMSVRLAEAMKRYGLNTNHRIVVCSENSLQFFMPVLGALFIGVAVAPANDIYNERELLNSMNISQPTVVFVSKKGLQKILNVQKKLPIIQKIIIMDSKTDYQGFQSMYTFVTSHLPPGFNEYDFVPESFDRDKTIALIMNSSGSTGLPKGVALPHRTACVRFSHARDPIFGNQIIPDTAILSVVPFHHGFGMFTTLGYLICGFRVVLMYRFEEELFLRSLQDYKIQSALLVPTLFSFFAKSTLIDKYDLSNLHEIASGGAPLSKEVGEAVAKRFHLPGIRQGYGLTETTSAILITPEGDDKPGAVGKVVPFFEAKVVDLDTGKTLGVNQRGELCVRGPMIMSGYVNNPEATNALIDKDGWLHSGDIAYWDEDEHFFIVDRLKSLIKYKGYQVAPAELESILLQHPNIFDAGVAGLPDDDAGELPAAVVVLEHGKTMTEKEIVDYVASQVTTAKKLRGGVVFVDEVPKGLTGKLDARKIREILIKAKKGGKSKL
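Biochemical qHTS of compounds, final roughly 60 µM downward over six points, against 10 nM purified firefly luciferase using Km concentrations of substrates (10 uM D-luciferin, 10 uM ATP) in Tris acetate pH 7.5 buffer; luminescence output.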
Rab9 prom act: Rab9 promoter activation; Potency, µM (doses to about 9.22 µM), usual class: activators; 320,000 compounds, 2.8% hits; Huh7 Rab9 promoter-luciferase reporter, luminescence, 24 h; AID 485297; also: nearly all actives have a fitted effect of over 60% in size
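Quantitative HTS format; Huh7 Rab9-luciferase reporter cells (1500/well) receive compound 2 h post-plating, incubate 24 h at 37 °C, then get luciferase reagent for 10 min before luminescence reading.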
Hits are given with their value; - = inactive; ? = inconclusive; . = not tested or not shown; [ ] = another dose, or the depositor's remark. Most compounds without a hit are left out; they make up all but 7.4% or so of the library. Calls follow the shape of the dose curve; as a rule, active = well fitted curve in the direction sought with a large enough effect; inconclusive = small, poorly fitted or top-dose-only effect, or another doubt; inactive = no such curve, though single readings can be large; an effect the other way counts as inactive or inconclusive.

SMILES | NPC1 prom act | SMN2 splice enh | KinaseGlo FLuc | ELG1 genotoxic | FLuc modulator | Rab9 prom act
CC(=O)c1cccc(NC(=O)C2CCN(C(=O)c3cccs3)CC2)c1 | - | . | . | - | - | -
Cc1cnc(C(=O)OCC(=O)Nc2ccc(OCc3ccccc3)cc2)cn1 | 2.82µM | . | . | ? | ? | 2.51µM
O=C(O)Cc1sc(Nc2cccc3ccccc23)nc1-c1ccccc1 | - | . | . | - | 24µM | -
O=C(CCNS(=O)(=O)c1ccc(Br)cc1)NCc1ccco1 | - | . | . | - | - | -
CCOC(=O)c1cc(/C(C)=N/OC(=O)c2ccc(Cl)cc2)on1 | - | . | . | - | - | -
Cc1cccc2c1-c1sc(C(=O)Nc3nccs3)cc1CO2 | 2.51µM | ? | - | ? | 2.39µM | 1.12µM
CCOc1ccc(C(C)=O)cc1Cn1c(=O)oc2ccccc21 | - | . | . | - | - | -
O=C(NC1CCS(=O)(=O)C1)c1cn(-c2ccccc2)nc1-c1ccccc1 (stereo not drawn) | - | - | - | - | 15µM | -
COc1ccc(-c2cn3cc(Cl)ccc3n2)cc1OC | - | 11µM | - | ? | 7.6µM | ?
Oc1ccccc1/C=N/Nc1nccnc1Cl | - | - | ? | 13µM | 16.9µM | -
O=C(NCc1ccc2c(c1)OCO2)C(=O)NCC1OCCCN1S(=O)(=O)c1ccc(F)cc1 (stereo not drawn) | - | . | . | - | - | -
Cc1cccc(-c2nc(=S)c3c(o2)CCCC3)c1 | 1.4µM | 11µM | - | ? | 3.4µM | 1.4µM
CCc1cccc(C)c1NC(=O)c1cc(S(=O)(=O)N2CCOCC2)cn1C | . | . | . | . | - | .
CC(C)(C)C(=O)Nc1ccc(/C=C/C(=O)c2ccco2)cc1 | 0.355µM | . | . | 18.3µM | 0.426µM | 0.447µM
COc1ccc2oc(C(=O)NC3CCCCC3)c(C)c2c1 | 3.2µM | . | . | 3.7µM | 5.4µM | 3.2µM
COc1ccc(/C=N/n2cnnc2SCc2ccc(OC)cc2)cc1 | - | - | - | - | 13µM | -
CC(=O)Nc1ccc(Nc2ncnc3c2cnn3-c2cccc(C)c2)cc1 | 2.8µM | ? | - | - | - | 3.2µM
O=C(O)CCCN1C(=O)/C(=C/C=C/c2ccco2)SC1=S | - | . | . | - | 26.9µM | -
O=C(CN1CCCN(Cc2ccccc2Cl)S1(=O)=O)NCc1ccccc1 | . | . | . | . | - | .
Cc1ccc(C(=O)N2CCCC(C(=O)Nc3cccc(-c4ccc(F)cc4)c3)C2)cn1 (stereo not drawn) | - | . | . | - | ? | -
O=C(Nc1ccc(F)cc1)Nc1ccccc1C(=O)NCCN1CCNC1=O | - | . | . | - | 17µM | -
N#Cc1ccccc1NC(=O)COc1ccc2c(c1)OCO2 | 4µM | . | . | ? | 21µM | 3.5µM
CCc1ccc(CSc2nc(-c3ccccc3OC)nc3c2Cc2c(CO)cnc(C)c2O3)cc1 | . | . | . | . | - | .
O=C(COC(=O)c1cc(-c2ccccc2)nc2ccccc12)NC1CC1 | . | . | . | - | . | .
Cc1cc(C)cc(NS(=O)(=O)c2ccc3[nH]cc(C(=O)N4CCc5ccccc54)c(=O)c3c2)c1 | - | -[1.84 µM] | - | - | - | -
SMILES | NPC1 prom act | SMN2 splice enh | KinaseGlo FLuc | ELG1 genotoxic | FLuc modulator | Rab9 prom act
CCN(CC)C(=O)Cn1cc(C(=O)C(=O)NCCCN2CCOCC2)c2ccccc21 | - | . | . | - | - | -
CN(C)c1ccc(-c2nn3c(-c4cccnc4)nnc3s2)cc1 | - | - | - | ? | - | -
CCOC(=O)c1c(C)c(C(=O)Nc2ccc(N(C)C)cc2)c(C)n1CC | - | - | - | - | 15.1µM | -
CCn1c(SCC(N)=O)nnc1-c1cc2c(C)nn(-c3ccccc3)c2s1 | - | - | - | - | 15.1µM | -
COc1ccc(-c2nc3ccccc3c(=O)n2N)cc1 | - | - | - | - | - | -
CC(/C=C/C=C/c1ccccc1)=N/NC(=O)c1ccc2c(c1)OCCO2 | - | . | . | - | ? | -
O=C(c1ccco1)N1CCN(S(=O)(=O)c2cccc(C(F)(F)F)c2)CC1 | - | - | - | - | - | -
O=C(/C=C/c1cccc(Br)c1)c1ccc2c(c1)OCO2 | - | . | . | ? | 11µM | -
COc1cc([N+](=O)[O-])cc2sc(NC(=O)c3c(F)cccc3F)nc12 | - | - | - | - | - | -
CC(C)Cn1c(-c2cccc(Br)c2)nc2ccccc21 | . | - | . | . | - | .
Cc1cnc(NC(=O)c2cncc(Br)c2)s1 | 2.2µM | . | - | ? | 8.5µM | 1.3µM
Cc1nnc(SCC(=O)Nc2cccc(S(=O)(=O)NC3=NCCCCC3)c2)n1Cc1ccccc1 | - | - | - | - | - | -
CN(C)S(=O)(=O)n1cnc(C(CCO)c2ncn(S(=O)(=O)N(C)C)c2CCCO)c1 (stereo not drawn) | - | . | . | - | - | -
CCOC(=O)c1c(C)[nH]c(C(=O)CSc2ccccc2)c1C | 0.56µM | . | . | 0.65µM | 0.54µM | 0.4µM
CC(C)CNC(=O)c1ccccc1NC(=O)c1ccc(CSc2ccccc2)cc1 | - | - | - | - | ? | -
O=C(NC(N1CCOCC1)C(Cl)(Cl)Cl)c1ccco1 (stereo not drawn) | ? | . | - | 16µM | 8.5µM | ?
Cc1ccc(NC(=O)c2ccc3nc[nH]c3c2)cc1C | 2.8µM | 11µM | - | ? | 9.5µM | 1.8µM
O=C1C=CC2=C3c4cc(O)c(O)cc4CC3(O)COC2=C1O (stereo not drawn) | . | - | - | . | . | .
COc1ccc(-n2nc(C(=O)NCC(=O)Nc3cc(OC)c(OC)c(OC)c3)c3ccccc3c2=O)cc1OC | - | . | . | - | - | -
Cc1nc(SCCC(=O)O)c2cc(-c3ccccc3)sc2n1 | - | . | . | - | 0.675µM | -
O=C(c1cccc2nc3ccccc3nc12)N1CCOCC1 | - | . | . | - | - | -
c1ccc(Nc2nc(-c3ccccc3)nc3ccccc23)cc1 | - | . | . | - | - | -
COc1ccc(-n2ncc3c2CC(C)(C)CC3NC(=O)CCn2cncn2)cc1 (stereo not drawn) | - | . | . | - | - | -
CC(=O)Nc1c(C(=O)O)oc2ccccc12 | - | - | - | - | - | -
O=C(CSc1n[nH]c(-c2ccncc2)n1)NC1CCS(=O)(=O)C1 (stereo not drawn) | - | - | - | - | - | -
SMILES | NPC1 prom act | SMN2 splice enh | KinaseGlo FLuc | ELG1 genotoxic | FLuc modulator | Rab9 prom act
CC(C)(CNC(=O)c1ccc(-c2ccccc2Cl)o1)N1CCOCC1 | ? | . | . | 13µM | ? | ?
N#C/C(=C(/O)CO/N=C/c1ccccc1Cl)c1nc2ccccc2[nH]1 | - | . | . | - | - | -
Cc1ccc2oc(-c3cccc(NC(=O)c4cccc5c(Br)cccc45)c3)nc2c1 | . | - | . | . | - | .
COCCCN=C1NN=C(c2cc(C)n(Cc3ccccc3Cl)c2C)CS1 | - | ? | - | ? | 12µM | -
O=C(NC(=S)N1CCCc2ccccc21)c1ccc(Cl)cc1 | - | ? | - | - | 6.7µM | -
Cc1c(Cl)cccc1Nc1ccccc1C(=O)O | - | - | - | - | 17µM | -
Cc1cccc(NC(=S)Nc2ccc(N3CCOCC3)cc2)c1C | - | - | - | - | - | -
CC(C)COc1ccc(C(=O)Nc2cc3nn(-c4ccccc4)nc3cc2Cl)cc1 | . | - | . | . | - | .
O=C(NCCCn1ccnc1)c1cc(-c2cccs2)on1 | ? | - | - | ? | ? | 3.2µM
CCN1CCN(C(=O)CNC(=O)c2nn(-c3ccc(OC)cc3)c(=O)c3ccccc23)CC1 | - | . | . | - | 4.78µM | -

High-throughput results deposited in PubChem by National Center for Advancing Translational Sciences (NCATS).
